Data: ChEMBL document CHEMBL2218924, “A broad activity screen in support of a chemogenomic map for kinase signalling research and drug discovery” (Biochem J, 2013)

Experiments:
[1] = target: Serine/threonine-protein kinase WNK2 (Homo sapiens) (UniProt Q9Y3S1); conditions: at 10 µM
[2] = target: Serine/threonine-protein kinase WNK3 (Homo sapiens) (UniProt Q9BYP7); conditions: at 1 µM
[3] = target: Serine/threonine-protein kinase WNK3 (Homo sapiens) (UniProt Q9BYP7); conditions: at 10 µM
[4] = target: Tyrosine-protein kinase Yes (Homo sapiens) (UniProt P07947); conditions: at 1 µM
[5] = target: Tyrosine-protein kinase Yes (Homo sapiens) (UniProt P07947); conditions: at 10 µM
[6] = target: T1, Tyrosine-protein kinase ZAP-70 (Homo sapiens) (UniProt P43403); conditions: at 1 µM
T1 sequence (whole entry): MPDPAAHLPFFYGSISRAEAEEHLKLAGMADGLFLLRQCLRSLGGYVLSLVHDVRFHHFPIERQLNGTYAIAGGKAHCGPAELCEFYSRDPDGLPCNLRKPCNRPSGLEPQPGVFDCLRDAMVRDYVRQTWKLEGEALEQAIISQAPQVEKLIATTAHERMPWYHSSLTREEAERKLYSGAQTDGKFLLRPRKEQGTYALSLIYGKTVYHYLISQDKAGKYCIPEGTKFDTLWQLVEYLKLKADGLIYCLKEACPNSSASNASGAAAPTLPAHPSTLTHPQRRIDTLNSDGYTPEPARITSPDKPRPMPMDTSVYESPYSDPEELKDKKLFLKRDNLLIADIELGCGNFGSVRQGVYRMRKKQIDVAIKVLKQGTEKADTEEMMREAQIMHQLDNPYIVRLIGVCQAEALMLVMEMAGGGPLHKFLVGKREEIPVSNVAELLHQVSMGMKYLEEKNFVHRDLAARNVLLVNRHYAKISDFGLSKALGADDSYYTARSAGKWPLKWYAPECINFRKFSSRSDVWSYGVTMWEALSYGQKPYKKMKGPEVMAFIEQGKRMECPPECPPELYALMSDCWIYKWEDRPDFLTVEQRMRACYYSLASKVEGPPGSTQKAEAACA

[7] = target: Death-associated protein kinase 3 (Homo sapiens) (UniProt O43293); conditions: at 1 µM
[8] = target: Death-associated protein kinase 3 (Homo sapiens) (UniProt O43293); conditions: at 10 µM
[9] = target: RAF proto-oncogene serine/threonine-protein kinase (Homo sapiens) (UniProt P04049); conditions: at 1 µM
[10] = target: RAF proto-oncogene serine/threonine-protein kinase (Homo sapiens) (UniProt P04049); conditions: at 10 µM
[11] = target: Mast/stem cell growth factor receptor Kit (Homo sapiens) (UniProt P10721); conditions: at 1 µM
[12] = target: Mast/stem cell growth factor receptor Kit (Homo sapiens) (UniProt P10721); conditions: at 10 µM
[13] = target: Proto-oncogene tyrosine-protein kinase Src (Homo sapiens) (UniProt P12931); conditions: at 1 µM
[14] = target: Proto-oncogene tyrosine-protein kinase Src (Homo sapiens) (UniProt P12931); conditions: at 10 µM
[15] = target: T2, Eukaryotic elongation factor 2 kinase (Homo sapiens) (UniProt O00418); conditions: at 1 µM
T2 sequence (whole entry): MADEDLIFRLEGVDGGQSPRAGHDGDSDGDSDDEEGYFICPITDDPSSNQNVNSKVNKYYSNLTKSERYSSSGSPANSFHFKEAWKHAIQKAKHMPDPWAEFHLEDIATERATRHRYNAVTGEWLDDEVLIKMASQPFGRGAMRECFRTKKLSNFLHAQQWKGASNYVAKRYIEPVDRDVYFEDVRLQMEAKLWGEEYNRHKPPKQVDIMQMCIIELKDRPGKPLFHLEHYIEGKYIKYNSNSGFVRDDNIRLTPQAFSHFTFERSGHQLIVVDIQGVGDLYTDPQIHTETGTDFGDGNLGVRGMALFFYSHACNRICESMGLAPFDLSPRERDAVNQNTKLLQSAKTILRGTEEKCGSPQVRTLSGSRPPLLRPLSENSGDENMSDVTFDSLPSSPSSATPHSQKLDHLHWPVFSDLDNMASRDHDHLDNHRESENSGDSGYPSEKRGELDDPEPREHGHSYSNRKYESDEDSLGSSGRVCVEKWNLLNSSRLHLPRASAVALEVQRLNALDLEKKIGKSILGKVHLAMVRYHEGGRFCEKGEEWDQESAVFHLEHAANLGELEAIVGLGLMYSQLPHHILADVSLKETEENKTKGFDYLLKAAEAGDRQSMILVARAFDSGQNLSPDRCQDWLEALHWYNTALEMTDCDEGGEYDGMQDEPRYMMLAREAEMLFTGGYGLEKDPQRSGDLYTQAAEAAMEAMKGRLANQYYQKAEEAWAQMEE

[16] = target: T2, Eukaryotic elongation factor 2 kinase (Homo sapiens); conditions: at 10 µM
[17] = target: Serine/threonine-protein kinase mTOR (Homo sapiens) (UniProt P42345); conditions: at 1 µM
[18] = target: Serine/threonine-protein kinase mTOR (Homo sapiens) (UniProt P42345); conditions: at 10 µM
[19] = target: Serine/threonine-protein kinase mTOR (Homo sapiens) (UniProt P42345); conditions: at 1 µM; remark: listed apart in the source
[20] = target: Serine/threonine-protein kinase mTOR (Homo sapiens) (UniProt P42345); conditions: at 10 µM; remark: listed apart in the source

RAF proto-oncogene serine/threonine-protein kinase (Homo sapiens), sequence (P04049 whole entry): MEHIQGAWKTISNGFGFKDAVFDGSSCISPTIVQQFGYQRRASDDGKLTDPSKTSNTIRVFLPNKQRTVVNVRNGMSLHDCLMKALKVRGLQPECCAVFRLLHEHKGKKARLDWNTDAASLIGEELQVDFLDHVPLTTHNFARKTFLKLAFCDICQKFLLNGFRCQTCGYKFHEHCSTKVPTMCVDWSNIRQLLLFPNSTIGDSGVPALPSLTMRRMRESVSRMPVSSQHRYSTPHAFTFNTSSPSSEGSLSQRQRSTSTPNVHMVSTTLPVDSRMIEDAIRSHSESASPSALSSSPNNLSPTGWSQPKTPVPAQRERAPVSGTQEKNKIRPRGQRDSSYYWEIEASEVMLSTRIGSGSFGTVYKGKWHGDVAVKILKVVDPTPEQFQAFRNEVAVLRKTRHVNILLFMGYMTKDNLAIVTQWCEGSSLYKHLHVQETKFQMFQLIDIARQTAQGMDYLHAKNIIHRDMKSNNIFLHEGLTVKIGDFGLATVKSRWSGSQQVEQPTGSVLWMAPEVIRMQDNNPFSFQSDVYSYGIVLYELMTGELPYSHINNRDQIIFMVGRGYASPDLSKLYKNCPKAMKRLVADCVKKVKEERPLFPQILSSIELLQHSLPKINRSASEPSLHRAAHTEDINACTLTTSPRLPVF
Mast/stem cell growth factor receptor Kit (Homo sapiens), sequence (P10721 whole entry): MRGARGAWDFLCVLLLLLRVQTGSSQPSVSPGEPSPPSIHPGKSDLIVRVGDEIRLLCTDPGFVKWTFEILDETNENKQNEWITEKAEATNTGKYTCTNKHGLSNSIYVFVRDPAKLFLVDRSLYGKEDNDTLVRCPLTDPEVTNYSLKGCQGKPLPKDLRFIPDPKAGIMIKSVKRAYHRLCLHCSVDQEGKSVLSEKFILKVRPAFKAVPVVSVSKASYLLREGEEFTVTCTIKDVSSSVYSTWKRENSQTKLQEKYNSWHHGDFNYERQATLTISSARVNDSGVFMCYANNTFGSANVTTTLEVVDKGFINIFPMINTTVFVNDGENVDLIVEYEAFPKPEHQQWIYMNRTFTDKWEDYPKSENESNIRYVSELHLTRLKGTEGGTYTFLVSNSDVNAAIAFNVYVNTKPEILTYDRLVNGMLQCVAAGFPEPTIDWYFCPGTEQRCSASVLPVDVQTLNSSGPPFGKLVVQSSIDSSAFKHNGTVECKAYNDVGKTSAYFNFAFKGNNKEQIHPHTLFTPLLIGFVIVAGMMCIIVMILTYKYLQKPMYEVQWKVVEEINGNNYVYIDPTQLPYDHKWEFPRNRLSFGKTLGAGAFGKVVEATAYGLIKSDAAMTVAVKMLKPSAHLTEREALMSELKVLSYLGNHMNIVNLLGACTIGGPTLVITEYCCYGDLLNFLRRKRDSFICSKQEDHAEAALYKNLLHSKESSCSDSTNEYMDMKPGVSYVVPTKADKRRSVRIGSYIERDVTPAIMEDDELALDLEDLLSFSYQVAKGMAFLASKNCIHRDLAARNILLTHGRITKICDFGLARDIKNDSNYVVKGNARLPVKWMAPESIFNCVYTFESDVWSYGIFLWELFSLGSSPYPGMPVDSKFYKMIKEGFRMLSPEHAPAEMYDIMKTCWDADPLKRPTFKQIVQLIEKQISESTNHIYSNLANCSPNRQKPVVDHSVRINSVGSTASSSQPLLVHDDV
Serine/threonine-protein kinase WNK2 (Homo sapiens), sequence (Q9Y3S1 whole entry): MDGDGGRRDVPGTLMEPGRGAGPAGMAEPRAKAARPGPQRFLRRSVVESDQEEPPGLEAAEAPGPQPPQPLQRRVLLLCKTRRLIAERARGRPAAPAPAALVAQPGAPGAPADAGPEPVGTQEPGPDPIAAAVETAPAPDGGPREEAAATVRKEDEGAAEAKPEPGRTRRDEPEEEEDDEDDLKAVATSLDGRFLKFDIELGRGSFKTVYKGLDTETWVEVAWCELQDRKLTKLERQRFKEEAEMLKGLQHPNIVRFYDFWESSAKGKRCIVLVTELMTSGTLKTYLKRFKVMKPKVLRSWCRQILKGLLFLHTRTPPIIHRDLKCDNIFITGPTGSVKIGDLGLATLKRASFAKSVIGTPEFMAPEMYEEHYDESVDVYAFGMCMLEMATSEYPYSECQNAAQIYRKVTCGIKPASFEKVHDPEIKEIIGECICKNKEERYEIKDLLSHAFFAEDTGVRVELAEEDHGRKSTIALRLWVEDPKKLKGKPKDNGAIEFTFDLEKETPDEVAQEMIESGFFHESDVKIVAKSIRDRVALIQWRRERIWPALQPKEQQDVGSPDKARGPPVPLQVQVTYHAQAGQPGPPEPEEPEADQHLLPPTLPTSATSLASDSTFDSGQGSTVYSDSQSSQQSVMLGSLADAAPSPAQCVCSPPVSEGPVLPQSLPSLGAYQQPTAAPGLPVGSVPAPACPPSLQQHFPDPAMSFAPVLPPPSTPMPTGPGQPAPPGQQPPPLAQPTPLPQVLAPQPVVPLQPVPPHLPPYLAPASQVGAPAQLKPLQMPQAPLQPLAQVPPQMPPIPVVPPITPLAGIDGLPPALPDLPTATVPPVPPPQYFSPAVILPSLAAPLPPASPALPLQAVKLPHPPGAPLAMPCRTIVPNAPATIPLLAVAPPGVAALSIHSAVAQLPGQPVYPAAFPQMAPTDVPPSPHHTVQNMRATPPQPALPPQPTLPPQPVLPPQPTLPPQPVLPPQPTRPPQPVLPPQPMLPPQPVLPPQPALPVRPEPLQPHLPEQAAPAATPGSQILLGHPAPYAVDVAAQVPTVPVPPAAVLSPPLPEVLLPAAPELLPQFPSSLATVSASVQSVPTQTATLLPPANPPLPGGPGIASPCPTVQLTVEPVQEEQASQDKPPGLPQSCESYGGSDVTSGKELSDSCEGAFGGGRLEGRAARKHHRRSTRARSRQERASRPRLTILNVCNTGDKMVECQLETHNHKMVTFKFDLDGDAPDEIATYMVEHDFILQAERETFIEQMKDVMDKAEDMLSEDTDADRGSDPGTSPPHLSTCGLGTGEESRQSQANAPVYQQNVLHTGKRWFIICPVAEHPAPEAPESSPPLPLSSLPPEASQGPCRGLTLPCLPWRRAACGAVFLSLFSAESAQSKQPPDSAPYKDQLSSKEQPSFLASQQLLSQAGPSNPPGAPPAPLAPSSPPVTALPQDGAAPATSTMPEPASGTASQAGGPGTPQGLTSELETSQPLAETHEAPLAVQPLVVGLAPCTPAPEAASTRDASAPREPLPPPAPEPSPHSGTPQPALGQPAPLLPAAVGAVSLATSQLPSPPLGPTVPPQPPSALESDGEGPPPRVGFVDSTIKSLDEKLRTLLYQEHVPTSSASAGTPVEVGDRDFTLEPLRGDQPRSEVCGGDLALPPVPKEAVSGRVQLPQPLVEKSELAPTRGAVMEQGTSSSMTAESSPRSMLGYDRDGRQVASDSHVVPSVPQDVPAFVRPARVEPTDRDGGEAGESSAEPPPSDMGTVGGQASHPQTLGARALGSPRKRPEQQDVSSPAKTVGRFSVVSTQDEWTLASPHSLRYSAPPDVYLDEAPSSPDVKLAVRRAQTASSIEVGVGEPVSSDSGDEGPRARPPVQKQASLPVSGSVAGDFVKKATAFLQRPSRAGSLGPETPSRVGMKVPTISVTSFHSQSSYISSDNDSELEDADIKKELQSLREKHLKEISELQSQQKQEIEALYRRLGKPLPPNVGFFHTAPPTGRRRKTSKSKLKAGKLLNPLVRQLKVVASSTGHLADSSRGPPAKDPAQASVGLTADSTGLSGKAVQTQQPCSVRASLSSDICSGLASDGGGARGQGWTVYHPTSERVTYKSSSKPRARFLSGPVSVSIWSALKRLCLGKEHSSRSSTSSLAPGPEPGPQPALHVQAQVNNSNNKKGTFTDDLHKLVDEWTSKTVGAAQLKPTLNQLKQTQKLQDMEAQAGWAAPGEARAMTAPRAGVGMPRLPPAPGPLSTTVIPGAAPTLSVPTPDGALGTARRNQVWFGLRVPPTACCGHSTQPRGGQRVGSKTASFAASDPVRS
Death-associated protein kinase 3 (Homo sapiens), sequence (O43293 whole entry, looked up): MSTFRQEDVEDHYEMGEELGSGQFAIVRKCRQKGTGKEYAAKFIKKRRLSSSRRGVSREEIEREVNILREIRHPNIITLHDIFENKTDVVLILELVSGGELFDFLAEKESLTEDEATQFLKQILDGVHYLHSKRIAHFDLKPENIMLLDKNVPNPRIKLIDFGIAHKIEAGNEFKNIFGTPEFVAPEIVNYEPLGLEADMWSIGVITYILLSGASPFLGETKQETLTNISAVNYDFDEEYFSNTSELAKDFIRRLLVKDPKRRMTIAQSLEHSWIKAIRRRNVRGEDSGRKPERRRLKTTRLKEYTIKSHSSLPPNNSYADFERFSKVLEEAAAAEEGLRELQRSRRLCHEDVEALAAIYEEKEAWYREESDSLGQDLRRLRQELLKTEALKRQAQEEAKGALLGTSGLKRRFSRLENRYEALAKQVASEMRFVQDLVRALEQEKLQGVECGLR
Proto-oncogene tyrosine-protein kinase Src (Homo sapiens), sequence (P12931 2-536 limits assumed): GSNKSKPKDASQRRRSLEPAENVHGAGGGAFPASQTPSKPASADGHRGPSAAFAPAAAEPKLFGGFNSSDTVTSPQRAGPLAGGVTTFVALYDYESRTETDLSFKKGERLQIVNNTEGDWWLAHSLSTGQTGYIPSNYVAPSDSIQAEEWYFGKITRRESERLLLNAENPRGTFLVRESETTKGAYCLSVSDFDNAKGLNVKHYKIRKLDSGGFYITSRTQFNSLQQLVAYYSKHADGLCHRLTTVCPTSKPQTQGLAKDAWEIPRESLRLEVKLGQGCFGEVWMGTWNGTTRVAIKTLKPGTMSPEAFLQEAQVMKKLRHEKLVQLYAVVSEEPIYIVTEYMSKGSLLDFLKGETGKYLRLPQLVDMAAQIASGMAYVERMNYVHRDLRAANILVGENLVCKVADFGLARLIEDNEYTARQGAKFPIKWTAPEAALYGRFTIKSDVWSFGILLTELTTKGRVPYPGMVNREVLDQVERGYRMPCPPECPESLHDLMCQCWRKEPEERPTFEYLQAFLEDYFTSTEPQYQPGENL

SMILES	residual activity [1] [%]	residual activity [2]	residual activity [3] [%]	residual activity [4] [%]	residual activity [5] [%]	residual activity [6] [%]	residual activity [7] [%]	residual activity [8] [%]	residual activity [9] [%]	residual activity [10] [%]	residual activity [11] [%]	residual activity [12] [%]	residual activity [13] [%]	residual activity [14] [%]	residual activity [15]	residual activity [16] [%]	residual activity [17] [%]	residual activity [18] [%]	residual activity [19] [%]	residual activity [20] [%]
COc1ccc(CNc2nc(N(CCO)CCO)nc3c2ncn3C(C)C)cc1	86	97% (inactive)	93	100	89	102	99	92	85	69	91	66	104	82	106% (inactive)	101	106	97	128	99
CCC(=O)Nc1ccc2ncnc(Nc3cccc(Br)c3)c2c1	80	95% (inactive)	80	85	50	86	75	100	77	90	109	103	88	89	94% (inactive)	107	106	104	123	101
COc1ccc(OC)c2c(=S)c3ccccc3[nH]c12	87	89% (inactive)	89	100	100	90	93	90	87	83	93	93	118	93	–	–	100	84	119	76
CC[n+]1c(/C=C/N(C)c2ccccc2)n(-c2ccccc2)c2ccc(-c3nc4ccccc4s3)cc21	35	100% (inactive)	44	105	100	117	100	73	105	98	123	106	85	128	–	–	85	86	84	79
COc1cc2ncnc(N3CCN(C(=O)Nc4ccc(Oc5ccccc5)cc4)CC3)c2cc1OC	48	80% (inactive)	58	103	105	102	105	144	78	93	37	7	95	97	–	–	107	102	98	99
COc1cc2ncnc(Nc3ccc(O)c(Br)c3)c2cc1OC	70	87% (inactive)	77	25	2	144	83	58	64	38	102	103	54	18	–	–	106	111	96	101
O=[N+]([O-])c1ccc(-c2nc(-c3ccc(F)cc3)c(-c3ccncc3)[nH]2)cc1	95	92% (inactive)	98	103	102	122	92	102	20	13	123	110	113	90	108% (inactive)	94	110	112	126	71
NC(=O)c1ccc2[nH]c(-c3ccc(Oc4ccc(Cl)cc4)cc3)nc2c1	78	93% (inactive)	86	112	105	95	92	106	75	74	106	90	108	92	89% (inactive)	140	123	96	113	110
N#CC(C#N)=C(N)/C(C#N)=C/c1ccc(O)cc1	83	96% (inactive)	75	–	93	128	–	–	92	88	–	–	83	–	–	–	–	–	–	61
Cc1cccc(-c2[nH]c(C(C)(C)C)nc2-c2ccc3c(c2)OCO3)n1	84	89% (inactive)	89	103	44	–	–	–	82	71	–	–	91	102	–	–	–	–	–	–
COc1cc2ncnc(Nc3ccc(Oc4ccccc4)cc3)c2cc1OC	41	88% (inactive)	49	9	4	114	103	117	–	–	109	60	36	24	92% (inactive)	132	90	95	80	95
c1ccc(-c2n[nH]c3c2oc2ccccc23)cc1	74	–	–	99	67	–	94	100	74	85	16	1	86	90	–	–	88	85	–	72
N#CCCc1ccc2c(c1)-c1[nH]c3ccc([N+](=O)[O-])cc3c1CC(=O)N2	–	–	–	9	0	–	–	–	–	–	–	–	46	13	–	–	116	–	–	–
CN(C)CCCn1cc(C2=C(c3c[nH]c4ccccc34)C(=O)NC2=O)c2ccccc21	86	121% (inactive)	–	105	33	133	62	35	113	110	–	–	82	–	–	–	84	–	83	–
CC#CC(=O)Nc1cc2c(Nc3ccc(F)c(Cl)c3)ncnc2cn1	84	102% (inactive)	79	101	90	103	90	100	82	92	111	100	89	92	–	–	108	100	113	92
CCOc1cc2ncnc(Nc3cccc(Br)c3)c2cc1OCC	79	99% (inactive)	86	17	2	122	91	96	84	71	108	101	53	14	–	–	110	106	94	100

SMILES	residual activity [1] [%]	residual activity [2]	residual activity [3] [%]	residual activity [4] [%]	residual activity [5] [%]	residual activity [6] [%]	residual activity [7] [%]	residual activity [8] [%]	residual activity [9] [%]	residual activity [10] [%]	residual activity [11] [%]	residual activity [12] [%]	residual activity [13] [%]	residual activity [14] [%]	residual activity [15]	residual activity [16] [%]	residual activity [17] [%]	residual activity [18] [%]	residual activity [19] [%]	residual activity [20] [%]
Cn1nc2c3c(cccc31)C(=O)c1ccccc1-2	89	95% (inactive)	67	–	95	92	77	82	80	72	104	95	–	93	–	–	82	84	–	66
Cn1cnc2cc3c(Nc4cccc(Br)c4)ncnc3cc21	85	93% (inactive)	90	31	14	87	89	101	85	90	114	92	64	32	–	–	102	105	104	97
O=C1NC(=O)c2cc(Nc3ccc(F)cc3)c(Nc3ccc(F)cc3)cc21	34	87% (inactive)	46	61	10	113	104	99	–	–	113	99	74	51	–	–	90	85	73	85
Ic1cccc(CSc2nnc(-c3ccncc3)o2)c1	83	89% (inactive)	89	96	84	101	107	105	77	64	97	102	113	83	–	–	108	102	108	109
CO[C@H]1[C@@H](OC)C[C@H](C)[C@@H](OC)C2=CC(=O)C=C(NC(=O)/C(C)=C/C=C/[C@H](OC)[C@@H](OC(N)=O)/C(C)=C/[C@@H]1C)C2=O	90	112% (inactive)	106	101	90	98	108	96	93	85	104	98	101	92	–	–	95	103	77	89
c1ccc2c(-c3ccncc3)c[nH]c2c1	75	98% (inactive)	96	–	97	–	110	107	73	81	110	98	80	101	–	–	109	107	75	110
Cc1ccc(S(=O)(=O)/C=C/C#N)cc1	95	98% (inactive)	98	123	103	–	88	93	91	87	100	114	114	76	–	–	95	101	86	82
Oc1ccc(-c2nc(-c3ccc(F)cc3)c(-c3ccncc3)[nH]2)cc1	84	109% (inactive)	75	105	34	117	121	101	14	–	122	107	108	45	–	–	98	90	123	90
c1ccc(-c2n[nH]cc2-c2ccnc3ccccc23)nc1	88	97% (inactive)	91	98	53	–	–	96	81	51	101	107	86	90	–	–	–	–	85	102
Nc1ccc2ncnc(NCCc3ccc(Oc4ccccc4)cc3)c2c1	82	102% (inactive)	87	63	33	109	111	111	82	77	114	95	110	95	–	–	–	96	112	63
CCN(CC)C(=O)c1ccc(Nc2nc(OCC3CCCCC3)c3nc[nH]c3n2)cc1	48	–	–	13	1	–	–	65	62	21	33	5	62	12	–	–	–	–	–	55
COc1cc2ncc(-c3ccccc3)nc2cc1OC	94	126% (inactive)	95	–	–	–	96	100	99	86	84	24	88	95	–	–	–	–	–	–
N#Cc1cnc2cnc(NCc3cccnc3)cc2c1Nc1ccc(F)c(Cl)c1	–	97% (inactive)	87	9	5	44	65	48	77	91	–	92	56	39	–	–	89	85	–	96
Nc1cccc(-c2cc3c(Oc4cccc(O)c4)ncnc3[nH]2)c1	40	93% (inactive)	49	1	-1	–	92	–	36	10	20	2	6	-3	–	–	–	83	122	94
CO[C@H]1C[C@@H]2CC[C@@H](C)[C@@](O)(O2)C(=O)C(=O)N2CCCC[C@H]2C(=O)O[C@H]([C@H](C)C[C@@H]2CC[C@@H](O)[C@H](OC)C2)CC(=O)[C@H](C)/C=C(\C)[C@@H](O)[C@@H](OC)C(=O)[C@H](C)C[C@H](C)/C=C/C=C/C=C/1C	94	107% (inactive)	111	103	–	104	116	141	73	108	110	101	89	95	–	–	57	51	-17	4
CC(=O)c1ccc(N2CCOCC2)cc1O	94	104% (inactive)	104	–	–	84	106	97	83	97	–	101	86	93	–	–	–	–	104	–
